Compounds without any hit were thinned out: in the full panel of roughly 79,000, 15% have a hit. Unmarked numbers belong to inactive results. The source made the active and inactive calls. No stated cut-off is given here; in the data, active means growth inhibition above about 70%; inactive means the rest.
Legend:
[1] = NCI Yeast Anticancer Drug Screen. Data for the wt1 strain (AID 149);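 further: 0% = growth of vehicle-treated wt1 cultures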; details: S. cerevisiae wt1 strain (SPY 50644) growth inhibition, hits give high values
Outline: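 Growth inhibition read against vehicle controls after compound exposure of the wt1 yeast strain.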

[2] = NCI Yeast Anticancer Drug Screen. Data for the rad50EPP+ strain (AID 151);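 further: 0% = growth of vehicle-treated control cultures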; details: S. cerevisiae rad50 mutant strain, hits give high values
Outline: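 Genetically defined yeast (rad50EPP+, DNA damage repair alteration) is grown with compound, and inhibition of growth is expressed relative to vehicle-treated controls.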

[3] = NCI Yeast Anticancer Drug Screen. Data for the mgt1 strain (AID 153); details: S. cerevisiae mgt1 mutant growth inhibition, hits give high values
Outline: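 In the mgt1 strain, test compounds were added and growth inhibition was determined relative to vehicle-treated controls.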

[4] = NCI Yeast Anticancer Drug Screen. Data for the rad50 strain (AID 155);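 further: 0% = growth of vehicle-only cultures of the same strain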; details: S. cerevisiae rad50 strain growth inhibition, hits give high values
Outline: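 Readout: growth inhibition relative to vehicle-treated cultures. Compound exposure was carried out in a genetically defined yeast strain deficient in DNA damage repair.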

[5] = NCI Yeast Anticancer Drug Screen. Data for the mec2-1 strain (AID 157); details: S. cerevisiae mec2-1 strain, hits give high values
Outline: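 Each compound was tested on mec2-1 yeast, a strain altered in DNA damage repair or cell cycle control. Growth inhibition is reported relative to vehicle.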

[6] = NCI Yeast Anticancer Drug Screen. Data for the rad14 strain (AID 159);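 further: 0% = growth of vehicle-treated control cultures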; details: S. cerevisiae rad14 strain growth inhibition, hits give high values
Outline: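 Growth inhibition vs vehicle controls; genetically altered yeast strain (DNA damage repair defect) treated with test compounds.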

[7] = NCI Yeast Anticancer Drug Screen. Data for the sgs1 mgt1 strain (AID 161);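 further: 0% = growth of cultures given vehicle only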; details: S. cerevisiae sgs1 mgt1 strain, hits give high values
Outline: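 Test agents were incubated with a DNA-repair-mutant yeast strain. Growth was then read and compared against vehicle-treated controls.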

[8] = NCI Yeast Anticancer Drug Screen. Data for the CLN2oe strain (AID 163);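 further: 0% = growth of vehicle-only control cultures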; details: S. cerevisiae CLN2oe strain, hits give high values
Outline: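 First, the altered yeast strain was treated with each compound; second, its growth was measured; finally, inhibition was derived by comparison with vehicle controls.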

[9] = NCI Yeast Anticancer Drug Screen. Data for the cln2 rad14 strain (AID 165);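 further: 0% = growth equal to vehicle treated cultures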; details: S. cerevisiae cln2 rad14 strain, hits give high values
Outline: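 Test compounds were added to cln2 rad14 yeast cultures; inhibition of growth was then determined by comparison with vehicle treatment.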

[10] = NCI Yeast Anticancer Drug Screen. Data for the bub3 strain (AID 167); details: S. cerevisiae bub3 mutant strain, hits give high values
Outline: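 Readout: yeast growth inhibition, expressed relative to vehicle-only wells. The test organism is a mutant strain from a panel with lesions in DNA repair or checkpoint genes.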

[11] = NCI Yeast Anticancer Drug Screen. Data for the wt2 strain (AID 169);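 further: 0% = growth of vehicle-treated yeast cultures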; details: S. cerevisiae wt2 strain growth inhibition, hits give high values
Outline: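 The panel's yeast strains carry defined changes in DNA repair or cell cycle genes. Each strain is grown with compound, and growth loss is scored relative to vehicle.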

[12] = NCI Yeast Anticancer Drug Screen. Data for the mlh1 strain (AID 171);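 further: 0% = growth of vehicle-treated control cultures of the same strain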; details: S. cerevisiae mlh1 strain growth inhibition, hits give high values
Outline: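 Inhibition values reflect reduced yeast growth in the presence of compound, referenced to vehicle controls, using a strain chosen for its alteration in DNA repair or cell cycle control.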

[13] = NCI Yeast Anticancer Drug Screen. Data for the sgs1 strain (AID 173);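 further: 0% = growth of vehicle-only control cultures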; details: S. cerevisiae sgs1 mutant, hits give high values
Outline: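 Vehicle-treated cultures served as reference for growth inhibition of a yeast strain altered in DNA damage repair or cell cycle control after compound exposure.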

[14] = NCI Yeast Anticancer Drug Screen. Data for the mlh1 rad18 strain (AID 175); details: S. cerevisiae mlh1 rad18 strain growth inhibition, hits give high values
Outline: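 Inhibition values reflect reduced growth of mutant yeast versus vehicle-treated controls following compound exposure; the mutations affect DNA damage repair.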

[15] = NCI Yeast Anticancer Drug Screen. Data for the rad18 strain (AID 177); details: S. cerevisiae rad18 mutant growth inhibition, hits give high values
Outline: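 Steps: expose repair-mutant yeast to compound; measure growth; express as inhibition relative to vehicle control.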

[16] = at 5.0 µM (retest, dose inferred, filed as 0.5)
[17] = at 50.0 µM (retest, dose inferred, filed as 5.0)

O=C1c2ccccc2C(=O)c2c(O)c(NCCNCCO)cc(O)c21
growth inhibition ([1]; at 1.2 µM): 1%
growth inhibition ([1]; at 3.7 µM): -1%
growth inhibition ([1]; at 11.0 µM): 9%
growth inhibition ([1]; at 33.0 µM): 71% (active)
growth inhibition ([1]; at 100.0 µM): 83% (active)
growth inhibition ([2]; at 1.2 µM): -4%
growth inhibition ([2]; at 3.7 µM): 8%
growth inhibition ([2]; at 11.0 µM): 2%
growth inhibition ([2]; at 33.0 µM): 16%
growth inhibition ([2]; at 100.0 µM): 92% (active)
growth inhibition ([3]; at 1.2 µM): 0%
growth inhibition ([3]; at 3.7 µM): 4%
growth inhibition ([3]; at 11.0 µM): 36%
growth inhibition ([3]; at 33.0 µM): 91% (active)
growth inhibition ([3]; at 100.0 µM): 96% (active)
growth inhibition ([4]; at 1.2 µM): -9%
growth inhibition ([4]; at 3.7 µM): -1%
growth inhibition [4, 16]: 19%
growth inhibition ([4]; at 11.0 µM): 21%
growth inhibition ([4]; at 33.0 µM): 89% (active)
growth inhibition [4, 17]: 93% (active)
growth inhibition ([4]; at 50.0 µM): 87.3% (active)
growth inhibition ([4]; at 100.0 µM): 94% (active)
growth inhibition ([5]; at 1.2 µM): -3%
growth inhibition ([5]; at 3.7 µM): -12%
growth inhibition [5, 16]: 23%
growth inhibition ([5]; at 11.0 µM): 11%
growth inhibition ([5]; at 33.0 µM): 84% (active)
growth inhibition [5, 17]: 96% (active)
growth inhibition ([5]; at 50.0 µM): 87.2% (active)
growth inhibition ([5]; at 100.0 µM): 86% (active)
growth inhibition ([6]; at 1.2 µM): -5%
growth inhibition ([6]; at 3.7 µM): -2%
growth inhibition ([6]; at 11.0 µM): 40%
growth inhibition ([6]; at 33.0 µM): 95% (active)
growth inhibition ([6]; at 100.0 µM): 95% (active)
growth inhibition [7, 16]: 35%
growth inhibition [7, 17]: 97% (active)
growth inhibition ([7]; at 50.0 µM): 85.2% (active)
growth inhibition ([8]; at 1.2 µM): 21%
growth inhibition ([8]; at 3.7 µM): 33%
growth inhibition ([8]; at 11.0 µM): 29%
growth inhibition ([8]; at 33.0 µM): 82% (active)
growth inhibition ([8]; at 100.0 µM): 93% (active)
growth inhibition [9, 16]: 11%
growth inhibition [9, 17]: 57%
growth inhibition ([9]; at 50.0 µM): 65.5%
growth inhibition ([10]; at 1.2 µM): 13%
growth inhibition ([10]; at 3.7 µM): 21%
growth inhibition [10, 16]: 39%
growth inhibition ([10]; at 11.0 µM): 45%
growth inhibition ([10]; at 33.0 µM): 90% (active)
growth inhibition [10, 17]: 97% (active)
growth inhibition ([10]; at 50.0 µM): 70.7% (active)
growth inhibition ([10]; at 100.0 µM): 91% (active)
growth inhibition ([11]; at 1.2 µM): -16%
growth inhibition ([11]; at 3.7 µM): -4%
growth inhibition ([11]; at 11.0 µM): 73% (active)
growth inhibition ([11]; at 33.0 µM): 81% (active)
growth inhibition ([11]; at 100.0 µM): 93% (active)
growth inhibition ([12]; at 1.2 µM): -23%
growth inhibition ([12]; at 3.7 µM): -13%
growth inhibition ([12]; at 11.0 µM): 44%
growth inhibition ([12]; at 33.0 µM): 91% (active)
growth inhibition ([12]; at 100.0 µM): 94% (active)
growth inhibition ([13]; at 1.2 µM): -4%
growth inhibition ([13]; at 3.7 µM): 12%
growth inhibition ([13]; at 11.0 µM): 48%
growth inhibition ([13]; at 33.0 µM): 93% (active)
growth inhibition ([13]; at 100.0 µM): 94% (active)
growth inhibition [14, 16]: 58%
growth inhibition [14, 17]: 95% (active)
growth inhibition ([14]; at 50.0 µM): 90.3% (active)
growth inhibition ([15]; at 1.2 µM): -13%
growth inhibition ([15]; at 3.7 µM): -3%
growth inhibition ([15]; at 11.0 µM): 20%
growth inhibition ([15]; at 33.0 µM): 89% (active)
growth inhibition ([15]; at 100.0 µM): 94% (active)

CC1C(c2ccccc2)SC(=N)N1C (stereo not drawn)
growth inhibition ([1]; at 1.2 µM): -1%
growth inhibition ([1]; at 3.7 µM): -1%
growth inhibition ([1]; at 11.0 µM): -2%
growth inhibition ([1]; at 33.0 µM): -1%
growth inhibition ([1]; at 100.0 µM): -1%
growth inhibition ([3]; at 1.2 µM): -1%
growth inhibition ([3]; at 3.7 µM): 0%
growth inhibition ([3]; at 11.0 µM): 0%
growth inhibition ([3]; at 33.0 µM): -1%
growth inhibition ([3]; at 100.0 µM): -1%
growth inhibition ([4]; at 1.2 µM): -2%
growth inhibition ([4]; at 3.7 µM): -46%
growth inhibition [4, 16]: 0%
growth inhibition ([4]; at 11.0 µM): -55%
growth inhibition ([4]; at 33.0 µM): -4%
growth inhibition [4, 17]: 51%
growth inhibition ([4]; at 50.0 µM): -19.9%
growth inhibition ([4]; at 100.0 µM): -4%
growth inhibition ([5]; at 1.2 µM): 0%
growth inhibition ([5]; at 3.7 µM): -1%
growth inhibition [5, 16]: 6%
growth inhibition ([5]; at 11.0 µM): -1%
growth inhibition ([5]; at 33.0 µM): -1%
growth inhibition [5, 17]: 46%
growth inhibition ([5]; at 50.0 µM): -5.6%
growth inhibition ([5]; at 100.0 µM): -1%
growth inhibition ([6]; at 1.2 µM): 1%
growth inhibition ([6]; at 3.7 µM): 2%
growth inhibition ([6]; at 11.0 µM): 2%
growth inhibition ([6]; at 33.0 µM): 3%
growth inhibition ([6]; at 100.0 µM): 2%
growth inhibition [7, 16]: 12%
growth inhibition [7, 17]: 54%
growth inhibition ([7]; at 50.0 µM): -5.35%
growth inhibition ([8]; at 1.2 µM): 4%
growth inhibition ([8]; at 3.7 µM): 1%
growth inhibition ([8]; at 11.0 µM): 4%
growth inhibition ([8]; at 33.0 µM): 4%
growth inhibition ([8]; at 100.0 µM): -2%
growth inhibition [9, 16]: 1%
growth inhibition [9, 17]: 56%
growth inhibition ([9]; at 50.0 µM): 23.4%
growth inhibition ([10]; at 1.2 µM): -3%
growth inhibition ([10]; at 3.7 µM): -2%
growth inhibition [10, 16]: -2%
growth inhibition ([10]; at 11.0 µM): -3%
growth inhibition ([10]; at 33.0 µM): -3%
growth inhibition [10, 17]: -7%
growth inhibition ([10]; at 50.0 µM): -4.4%
growth inhibition ([10]; at 100.0 µM): 0%
growth inhibition ([11]; at 1.2 µM): 1%
growth inhibition ([11]; at 3.7 µM): 8%
growth inhibition ([11]; at 11.0 µM): 0%
growth inhibition ([11]; at 33.0 µM): 0%
growth inhibition ([11]; at 100.0 µM): 0%
growth inhibition ([12]; at 1.2 µM): -1%
growth inhibition ([12]; at 3.7 µM): -2%
growth inhibition ([12]; at 11.0 µM): 0%
growth inhibition ([12]; at 33.0 µM): -1%
growth inhibition ([12]; at 100.0 µM): -1%

From PubChem BioAssay (NCI)
